In paper PMC5540273 (PLoS ONE, 2017):

Assays:
Details in all cases: concentration: 1 μM, replicates: in singlicate; n = 1
PAK3 = test system: PAK3
PAK4 = test system: PAK4
PAK6 = test system: PAK6
PAK7 = test system: PAK7
PCTK1 = test system: T1, PCTK1
T1 construct: gene CDK16

PCTK2 = test system: T2, PCTK2
T2 construct: gene CDK17

PCTK3 = test system: T3, PCTK3
T3 construct: gene CDK18

PDGFRA = test system: PDGFRA
PDGFRB = test system: PDGFRB
PDPK1 = test system: PDPK1
PFTAIRE2 = test system: PFTAIRE2
PFTK1 = test system: T4, PFTK1
T4 construct: gene CDK14

PHKG1 = test system: PHKG1
PHKG2 = test system: PHKG2
PIK3C2B = test system: PIK3C2B
PIK3C2G = test system: PIK3C2G
PIK3CA = test system: PIK3CA
PIK3CB = test system: PIK3CB
PIK3CD = test system: PIK3CD
PIK3CG = test system: PIK3CG
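Note: KINOMEscan kinase panel screen.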

SMILES	%Inh (PAK3) [%]	%Inh (PAK4) [%]	%Inh (PAK6) [%]	%Inh (PAK7) [%]	%Inh (PCTK1) [%]	%Inh (PCTK2) [%]	%Inh (PCTK3) [%]	%Inh (PDGFRA) [%]	%Inh (PDGFRB) [%]	%Inh (PDPK1) [%]	%Inh (PFTAIRE2) [%]	%Inh (PFTK1) [%]	%Inh (PHKG1) [%]	%Inh (PHKG2) [%]	%Inh (PIK3C2B) [%]	%Inh (PIK3C2G) [%]	%Inh (PIK3CA) [%]	%Inh (PIK3CB) [%]	%Inh (PIK3CD) [%]	%Inh (PIK3CG) [%]
CN1c2ccc(-c3ccc(C(N)=O)cc3)cc2-c2[nH]ncc2S1(=O)=O	0	5	0	0	0	0	0	0	0	21	0	0	0	14	0	0	0	0	0	0
CC[C@@H]1CO[C@H](C(=O)Nc2ccccc2)CN1c1cc(-c2ccc3c(N)n[nH]c3c2)nc(NC)n1 [GSK2376236]	0	0	3	7	3	11	0	0	20	94.6	23	28	0	11	0	0	0	0	0	6
Cn1cnc2c(N)ncnc21 [SKF-97623]	0	0	0	0	0	0	0	100	0	0	0	0	0	0	0	0	0	0	0	4
Cc1nccc(-c2c(-c3ccc(F)cc3)ncn2CCCN2CCOCC2)n1.Cl [SB-282975]	0	0	0	0	1	3	10	0	0	29	24	2	33	89	0	22	0	20	49	0
CCc1ccc(-c2ccc3c(c2)-c2n[nH]cc2S(=O)(=O)N3C)cc1	0	0	0	0	0	0	0	0	7	4	0	0	0	0	0	0	0	0	0	0
CC(=O)c1cccc(NC(=O)NC2CCN(c3ccnc(Nc4ccc(F)cc4)n3)C2)c1 (stereo not shown) [GSK1379710]	0	0	0	20	8	19	24	10	43	0	26	14	0	1	0	0	0	0	24	7
CNCc1ccc2nc(NC(=O)c3ccc(C(C)(C)C)cc3)cn2c1	4	4	0	0	41	3	0	73	74	3	6	0	5	0	91.5	0	89	16	22	40
COc1ccc(Nc2nccc(NCCNC(=O)Nc3cc(C)ccc3C)n2)cc1 [GSK1379899]	22	0	0	0	2	0	2	0	5	0	9	32	0	0	90	0	86	0	0	68
COc1ccc(CSc2nnc(-c3ccc4nccn4c3)o2)cc1C(F)(F)F	0	16	35	22	13	8	3	28	0	0	0	4	0	0	21	12	15	11	29	32
COc1cccc(CNC(=O)NC2CCN(c3ccnc(Nc4ccc(F)cc4)n3)C2)c1 (stereo not shown) [GSK1379723]	38	0	0	0	10	0	14	7	15	0	7	0	0	26	0	0	0	0	2	0
COC(=O)C(NC(=O)NC1CCN(c2ccnc(Nc3ccc(F)cc3)n2)C1)c1ccccc1 (stereo not shown) [GSK1379712]	0	0	0	2	0	14	24	14	38	0	14	17	0	0	14	0	1	5	23	9
